Screening data as filed in PubChem BioAssay.
RGS4 inh: inhibitors of human regulator of G protein signaling 4. AID 504845. P49798. actives 0.039% (n = 390,000). Potency, µM (top dose mostly 114 µM), without a hit: at the highest dose activity change, negative = inhibition, most hits filed as inhibitors. Transcreener GDP fluorescence polarization, RGS4-accelerated GTP hydrolysis; note: potency is the fitted concentration of half-maximal effect; % is set by controls: 0 for no effect and ±100 for the full control effect; nearly all actives have a fitted effect of over 75% in size
Target sequence (P49798 whole entry, looked up): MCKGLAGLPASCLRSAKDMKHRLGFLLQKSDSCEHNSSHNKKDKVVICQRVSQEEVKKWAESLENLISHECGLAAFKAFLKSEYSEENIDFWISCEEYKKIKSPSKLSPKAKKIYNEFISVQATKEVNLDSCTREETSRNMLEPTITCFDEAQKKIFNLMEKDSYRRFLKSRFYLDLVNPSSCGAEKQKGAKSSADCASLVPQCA
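MLSMR compounds (23 nl, pin-transferred) preincubated 10 min at room temperature with a 500nM (2x) first reagent, then RGS4 at 900nM (2x) plus Transcreener GDP mix added; fluorescence polarization (620/688 nm) read before and after 90 min at 30 °C.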
D3 antag: D3 dopamine receptor (human) antagonism. actives 2.5% (n = 360,000). D3R cells, DiscoveRx beta-arrestin luminescence, antagonist mode; active compounds read low. max response, negative = inhibition, %. P35462. AID 652054; in the data active = max response below about -50%; inconclusive = no clear call, values can overlap the other calls; note: % is set by controls: 0 for no effect and ±100 for the full control effect
Target sequence (P35462 whole entry, looked up): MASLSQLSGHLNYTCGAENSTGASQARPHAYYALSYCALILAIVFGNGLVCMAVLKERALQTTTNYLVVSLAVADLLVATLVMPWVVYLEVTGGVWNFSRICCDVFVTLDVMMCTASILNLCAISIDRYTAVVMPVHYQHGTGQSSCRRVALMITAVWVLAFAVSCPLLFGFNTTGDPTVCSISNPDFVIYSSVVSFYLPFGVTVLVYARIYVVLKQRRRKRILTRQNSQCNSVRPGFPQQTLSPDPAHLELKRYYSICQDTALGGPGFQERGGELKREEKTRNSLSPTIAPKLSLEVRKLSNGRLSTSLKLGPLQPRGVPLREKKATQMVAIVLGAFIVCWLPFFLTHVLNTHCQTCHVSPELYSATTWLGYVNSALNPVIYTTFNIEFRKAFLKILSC
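Cells plated overnight at 1500 cells/well, then exposed to library compounds with dopamine controls for 90 minutes at 37 degrees C. DiscoveRx reagent added for 30–60 minutes at room temperature; luminescence read, quantitative HTS format.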
DRD3 agonist: D3 dopamine receptor (human) agonism; actives 0.58% (n = 410,000); max activation, %; D3R DiscoveRx beta-arrestin cells, luminescence, 90 min; P35462; in the data active = max activation above about 30%; note: 0% is about no effect
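Agonist-mode cell screen: cells plated at 1500/well and incubated overnight at 37 °C, then exposed to library compounds for 90 min at 37 °C. Detection reagent was added for 30–60 min at room temperature, and luminescence was read.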
BRCA1 expr up: increases BRCA1 expression. MCF7-BRCA1-FFLuc reporter, luminescence, 48 h; response scale: scaled: vehicle 0%, 10 µM genistein 100%. actives 1.1% (n = 380,000). Potency, µM (titrated, usually from 46.1 µM), for inactives: top-dose activation, hits mostly activators; note: potency is the fitted concentration of half-maximal effect; nearly all actives have a fitted effect of over 80% in size
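Reporter cells (MCF7, BRCA1 promoter-firefly luciferase) received library compounds across a concentration series for 48 h. End-point luminescence was measured and concentration-effect curves derived after normalization.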
B2AR arrestin: recruits beta-arrestin to the human beta2-adrenergic receptor. P07550. beta-arrestin recruitment to beta2AR, cell-based reporter. Potency, µM (titrated, usually from 46.1 µM), for inactives: top-dose activation, most hits filed as activators. actives 0.02% (n = 330,000);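 note: potency is the fitted concentration of half-maximal effect; 0% = DMSO controls and full agonism = EC100 isoproterenol or metaproterenol; nearly all actives have a fitted effect of over 65% in size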
PTHR1 ag: agonists of human PTHR1 parathyroid hormone receptor. actives 0.075% (n = 410,000). HEK293 GP2 PTHR1 cells, GloSensor cAMP luminescence, 1 h. Potency, µM (top dose mostly 115 µM), without a hit: at the highest dose activation, usual class: activators. Q03431. AID 743266; note: potency is the fitted concentration of half-maximal effect; nearly all actives have a fitted effect of over 55% in size
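HEK-293-derived GP2 cells expressing PTHR1 and a GloSensor cAMP reporter, 3,000/well, plated overnight, given luciferin plus IBMX (each 0.5 mM as added) for 1 h at 37 °C, then compound for 1 h at 37 °C. Luminescence was read after 15 min at room temperature.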
* marks the source's active call; other numbers are inactive results; [ ] = another dose, or the depositor's remark. Rows were chosen to be rich in hits. Some 3.7% of all compounds tested hit in one or more screens of this group. Unless noted, calls come from the whole dose curve; as a rule, active = well fitted curve in the direction sought with a large enough effect; inconclusive = small, poorly fitted or top-dose-only effect, or another doubt; inactive = no such curve, though single readings can be large; an effect the other way counts as inactive or inconclusive.

What do the screens show for `COc1ccc(C(CNC(=O)c2ccc3c(c2)CCC3)N(C)C)cc1` (configuration not stated)?
RGS4 inh: 4%; D3 antag: -81*; DRD3 agonist: -12; BRCA1 expr up: -6%; B2AR arrestin: -1%; PTHR1 ag: inactive

What do the screens show for `C[C@]1(C(=O)O)CCC[C@]2(C)c3cc(O)ccc3CC[C@@H]12`?
RGS4 inh: 1.1µM*

Results for CCN1CCN(Cc2ccccc2C)CC1 ?
RGS4 inh: -17%; D3 antag: -66*; DRD3 agonist: -13; BRCA1 expr up: 3%; B2AR arrestin: 0%; PTHR1 ag: inactive

What do the screens show for `Cc1ccc(NC(=O)NCc2ccc3c(c2)CCN3C(=O)c2ccccc2)c(Cl)c1`?
RGS4 inh: -17%; DRD3 agonist: -8; BRCA1 expr up: -6%; PTHR1 ag: -50%

Results for COc1ccc(OC)c(-n2c(O)c(C=NCc3ccc4c(c3)OCO4)c(=O)[nH]c2=O)c1 ?
RGS4 inh: 8%; D3 antag: 20; DRD3 agonist: 4; BRCA1 expr up: 0%; B2AR arrestin: 0%; PTHR1 ag: inactive

What do the screens show for `Cc1ccc(-n2c(=O)[nH]c3ccccc3c2=O)cc1[N+](=O)[O-]`?
D3 antag: 0; DRD3 agonist: -5; BRCA1 expr up: 11µM*; PTHR1 ag: 0%

Results for c1ccc(CCN2CCC(N3CCN(c4ccccc4)CC3)CC2)cc1 ?
RGS4 inh: -14%; D3 antag: -24; DRD3 agonist: 69*; BRCA1 expr up: -23%; B2AR arrestin: 0%; PTHR1 ag: 12%[57.5 µM]

How did CC(C)N1CC=C(c2c[nH]c3ccccc23)CC1 do in these assays?
RGS4 inh: 16%; D3 antag: -58*; DRD3 agonist: -21; BRCA1 expr up: -39%; B2AR arrestin: -1%; PTHR1 ag: -19%[57.5 µM]

What do the screens show for `CC1(C)CSC(Nc2ccc(F)c(Cl)c2)=N1`?
RGS4 inh: 12%; D3 antag: 0; DRD3 agonist: 0; BRCA1 expr up: 71%; B2AR arrestin: 0%; PTHR1 ag: -26%

Results for CC(=NCCC(c1ccccc1)c1ccccc1)c1c(O)n(C)c(=O)n(C)c1=O ?
RGS4 inh: -2%; D3 antag: 15; DRD3 agonist: 2; BRCA1 expr up: -41%; B2AR arrestin: 0%; PTHR1 ag: -46%

How did O=c1cc(-c2ccc(O)c(O)c2)oc2cc(O)cc(O)c12 do in these assays?
RGS4 inh: 15%; D3 antag: 55; DRD3 agonist: 43*; BRCA1 expr up: inconclusive; B2AR arrestin: -1%; PTHR1 ag: -6%

What do the screens show for `Cc1cccc(CN2CCN(c3ccc(Cl)cc3)CC2)c1`?
RGS4 inh: -12%; D3 antag: -95*; DRD3 agonist: 3; BRCA1 expr up: 1%; B2AR arrestin: 4%; PTHR1 ag: -44%

Results for C[C@H]1CNCCc2ccc(Cl)cc21 ?
DRD3 agonist: -9

Results for COC1CCC(OC2CC(C3(C)CCC4(CC(O)C(C)C(C(C)/C=C(\C)C(=O)C(C)CC(C)C(=O)O)O4)O3)OC3(OC(C4OC(O)(CO)C(C)CC4C)CC3C)C2C)OC1C (configuration not stated) ?
RGS4 inh: 19%; D3 antag: 133; DRD3 agonist: 71*; BRCA1 expr up: inconclusive; PTHR1 ag: -50%

How did C[C@]12N[C@@H](Cc3ccccc31)c1ccccc12 do in these assays?
RGS4 inh: inactive

Results for CC(C)C[C@H]1C(=O)N2CCCC2[C@]2(O)O[C@](NC(=O)[C@@H]3C=C4c5cccc6[nH]c(Br)c(c56)C[C@H]4N(C)C3)(C(C)C)C(=O)N12 (some centres not stated) ?
RGS4 inh: 490%[56.9 µM]

How did COc1ccc(C(=O)Nc2ccc(-c3cc(C(F)(F)F)nn3-c3ccccc3)cc2)cc1OC do in these assays?
RGS4 inh: 3%; DRD3 agonist: 59*; PTHR1 ag: -37%

What do the screens show for `O=C(c1ccc2c(c1)OCO2)C1CCCN(Cc2ccc(F)c(F)c2)C1` (configuration not stated)?
RGS4 inh: -13%; D3 antag: -52*; DRD3 agonist: -9; BRCA1 expr up: -24%; B2AR arrestin: 0%; PTHR1 ag: -15%

How did COc1cccc(NC(=O)C2CCN(S(=O)(=O)c3cc(-c4noc(C)n4)ccc3C)CC2)c1 do in these assays?
RGS4 inh: 13%; DRD3 agonist: -12; PTHR1 ag: -48%

What do the screens show for `OCCN1C2CCC1CC(O)(c1ccc(F)cc1)C2` (configuration not stated)?
RGS4 inh: 30%; D3 antag: -68*; DRD3 agonist: -22; BRCA1 expr up: -9%; B2AR arrestin: 0%; PTHR1 ag: inactive

Results for COC(=O)C1=C(c2cccc(OCc3ccccc3)c2)C[C@@H]2CC[C@H]1N2C(=O)NCc1ccc(F)cc1 ?
RGS4 inh: -9%; D3 antag: 0; DRD3 agonist: -3; BRCA1 expr up: -4%; B2AR arrestin: -1%; PTHR1 ag: inactive

How did COC(=O)C(O)(c1ccc(NC(=O)c2ccccc2)cc1)C(F)(F)F (configuration not stated) do in these assays?
RGS4 inh: 44%; D3 antag: 6; DRD3 agonist: -1; BRCA1 expr up: 80%; B2AR arrestin: -1%; PTHR1 ag: -19%

Results for C1=C(c2c[nH]c3ccccc23)CCNC1 ?
B2AR arrestin: 0%

What do the screens show for `c1ccc2c(CCNCc3ccc4c(c3)OCO4)c[nH]c2c1`?
RGS4 inh: 10%; D3 antag: -68*; DRD3 agonist: -2; BRCA1 expr up: -4%; B2AR arrestin: 0%; PTHR1 ag: -2%[57.5 µM]

Results for CCN1CCN(c2ncnc3ccc(Br)cc23)CC1 ?
RGS4 inh: -41%; D3 antag: -66*; DRD3 agonist: -1; BRCA1 expr up: -25%; B2AR arrestin: 5%; PTHR1 ag: -11%
